Potency and activity change, negative = cytotoxicity data for 30 compounds are collected here from PubChem BioAssay (NCATS).

Records with an inconclusive call do not appear. Where a call stands in place of a potency, no number is given. A number with no mark means an inactive call. Active and inactive are the calls of the source. The call rests on the fitted dose curve; in most records, active means well fitted cell-killing curve with a large enough effect; inconclusive means small, poorly fitted or top-dose-only effect, or effect the other way; inactive means flat fitted curve, though single readings scatter.

For this assay, the system named is Es-2. Briefly: Primary qHTS to identify gynecologic anti-cancer compounds using libraries of approved drugs and bioactive compounds (AID 1345084). Further: nearly all actives have a fitted effect of over 55% in size. Particulars: Gynecologic cancer cell panel viability, ATPlite luminescence, 48 h; series mostly up to 57.5 µM. An outline of the steps: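 Cells, 1,000 per well, were allowed to settle for 16 h at 37 C before compound addition. Five concentrations were tested for 48 h, and viability was read by ATPlite luminescence after 15 min at room temperature.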
With `C=C1CCC2C(C)(C)CCC[C@]2(C)[C@H]1CC/C(C)=C/C(=O)O` (stereo not given in full), the Potency result is “inactive”.
Consider `COCC1OC(OC(C)(C)C2CCC3(C)C=C(C4CCC5C4(C)CC(O)C4OC(C(C)(C)O)CCC45C)CCC3O2)C(NC(C)=O)C(O)C1O` (stereo not given), for which the Potency entry is “inactive”.
For `C=C1CCC2[C@](C)(CCC[C@]2(C)C(=O)O)[C@H]1CC/C(C)=C/C(=O)OC` (stereo not given in full), the Potency result is “inactive”.
The same measure, in the same setting: with `COC(=O)c1c(CC=C(C)C)c(OC2OC(CO)C(O)C(O)C2O)c2ccccc2c1OC1OC(CO)C(O)C(O)C1O` (stereo not given) the entry was “inactive”; with `O=C(Cc1ccccc1)OC[C@H]1O[C@H](O[C@H]2O[C@H](CO)[C@@H](O)[C@H](O)[C@H]2O)[C@H](O)[C@@H](O)[C@@H]1O`, “inactive”.
Same read-out and setting: with `CC1=C2C[C@H]3OC(=O)[C@H](O)[C@@]4(O)[C@@H](C)[C@@H](O)[C@H](O)C([C@@]2(C)[C@H](O)[C@@H](O)C1)[C@@]34C` (stereo not given in full) the entry was “inactive”; with `CC1CC(=O)C2=C(O1)OC1(C)CCC3C(C)(C)C4OC4C(=O)C3(C)C1C2` (stereo not given), “inactive”; with `COc1ccnc(CCc2nc3ncccc3[nH]2)c1`, “inactive”.
With `C/C(=C/CO)CC[C@H]1[C@]2(C)C[C@H](O)CC(C)(C)[C@H]2CC[C@]1(C)O`, the Potency entry was “inactive”.
Take `COc1c2c(c(C)c3c1C(=O)OC3)OC1(C)CC(O)C34OC(O)(CCC3(C)C1C2)OC4(C)C` (stereo not given): the Potency result is “inactive”.
The same measure, in the same setting: under `COC(=O)[C@]1(Cc2ccc(O)c(CC=C(C)C)c2)OC(=O)C(O)=C1c1ccc(O)cc1` stands “inactive”; under `COc1cnc(-c2ccc(Cn3c(CC(C)(C)C(=O)O)c(SC(C)(C)C)c4cc(OC[C@@H]5Cc6ccccc6N5C(C)=O)ccc43)cc2)nc1`, “inactive”; under `CCC(C)C(=O)O[C@H]1C[C@](C)(O)[C@]23OC(C)(C)[C@H](C[C@H](OC(=O)c4ccccc4)[C@]2(COC(C)=O)[C@H]1OC(=O)C(C)CC)[C@H]3OC(C)=O` (stereo not given in full), “inactive”.
The same measure, in the same setting: under `CC1CC2(O)OC(=O)C3=C2C(CCC3)[C@@]12C[C@@H](c1ccoc1)OC2=O` (stereo not given in full) stands “inactive”; under `COc1cc(C(C)=O)ccc1O[C@@H]1O[C@H](CO)[C@@H](O)[C@H](O)[C@H]1O`, “inactive”; under `COC(=O)C1=COC(OC2OC(CO)C(O)C(O)C2O)C2C(C)C(OC(C)=O)C(OC(=O)c3ccccc3)C12` (stereo not given), “inactive”.
Same read-out and setting: under `COc1ccnc2[nH]cc(C(=O)C(=O)N3CCN(C(=O)c4ccccc4)CC3C)c12` (stereo not given) stands “inactive”.
For the compound `C[C@@H]1O[C@@H](O[C@H]2[C@H](O)[C@@H](O)[C@H](OC[C@H]3O[C@@H](OC(=O)[C@]45CCC(C)(C)C[C@H]4C4=CCC6[C@@]7(C)C[C@@H](O)[C@H](O)[C@@](C)(CO)C7[C@H](O)C[C@@]6(C)[C@]4(C)CC5)[C@H](O)[C@@H](O)[C@@H]3O)O[C@@H]2CO)[C@H](O)[C@H](O)[C@H]1O` (stereo not given in full), the activity change, negative = cytotoxicity was -1.56% [at 11.6 µM].
As to `O=C(CC1CC(c2ccc(F)cc2F)=NO1)N1CCOCC1` (stereo not given), the Potency result is “inactive”.
The same measure, in the same setting: under `COC(=O)C1=CO[C@@H](O[C@@H]2O[C@H](CO)[C@@H](O)[C@H](O)[C@H]2O)[C@@H]2[C@@H](C(=O)O)CC[C@H]12` stands “inactive”.
Take `C[C@@H]1O[C@@H](OC2C(CO)OC(OCC3OC(OC(=O)[C@]45CCC(C)(C)CC4C4=CCC6[C@@]7(C)CC[C@@H](O)[C@](C)(C(=O)O)C7CC[C@@]6(C)[C@]4(C)CC5)C(O)C(O)C3O)C(O)C2O)[C@H](O)[C@H](O)[C@H]1O` (stereo not given in full): the activity change, negative = cytotoxicity was -9.93% [at 11.6 µM].
For the compound `OC[C@H]1O[C@@H](OC[C@H]2O[C@@H](OCc3ccccc3)[C@H](O)[C@@H](O)[C@@H]2O)[C@H](O)[C@@H](O)[C@@H]1O`, the Potency result is “inactive”.
As to `COC1OC(O)C2(CCC3(O2)C(C)CC2OC(=O)C4(C)CCCC3(C)C24)C1O` (stereo not given), the Potency entry was “inactive”.
Still for that read-out and setting: with `C=C1C(OC(C)=O)C(=O)C2C(C)(C)C(O)CCC2(C)C1CC(OC(C)=O)/C(C)=C/COC(C)=O` (stereo not given) the entry was “inactive”; with `C/C(=C\CO)CC/C=C(\C)C(=O)O[C@@H]1O[C@H](CO)[C@@H](O)[C@H](O)[C@H]1O`, “inactive”.
The same measure, in the same setting: under `CC(=O)c1c(C)cccc1O[C@@H]1O[C@H](CO)[C@@H](O)[C@H](O)[C@H]1O` stands “inactive”; under `CC(=O)O[C@@H]1C=C2[C@H](CC[C@@]3(C)[C@@]2(O)CC[C@H]2Cc4c([nH]c5ccccc45)[C@@]23C)O[C@@H]1C(C)(C)O`, “inactive”; under `C=CC1(C)CC=C2C(CCC3C(C)(C(=O)O)CCCC23C)C1` (stereo not given), “inactive”.
With `CC(C)c1ccc2c(c1)C(=O)CC1C(C)(C(=O)O)CCCC21C` (stereo not given), the Potency result is “inactive”.
Take `CC(C)CC(=O)O[C@@H]1O[C@H](CO)[C@@H](O[C@H]2O[C@H](C)[C@@H](N[C@H]3C=C(CO)[C@@H](O[C@H]4O[C@H](CO)[C@@H](O[C@H]5O[C@H](CO)[C@@H](O[C@H]6O[C@H](CO)[C@@H](O)[C@H](O)[C@H]6O)[C@H](O)[C@H]5O)[C@H](O)[C@H]4O)[C@H](O)[C@H]3O)[C@H](O)[C@H]2O)[C@H](O)[C@H]1O`: the activity change, negative = cytotoxicity is -3.07% [at 11.6 µM].
